Laboratory results reported in ChEMBL document CHEMBL1961873, “Compounds: GSK PKIS; Assays: Nanosyn kinase panel” (2012).

Columns and labels:
[1] = biological target: Tyrosine-protein kinase Fyn (Homo sapiens) (UniProt P06241); conditions: at 1 µM
[2] = biological target: Tyrosine-protein kinase HCK (Homo sapiens) (UniProt P08631); conditions: at 0.1 µM
[3] = biological target: Tyrosine-protein kinase HCK (Homo sapiens) (UniProt P08631); conditions: at 1 µM
[4] = biological target: Insulin-like growth factor 1 receptor (Homo sapiens) (UniProt P08069); conditions: at 0.1 µM
[5] = biological target: Insulin-like growth factor 1 receptor (Homo sapiens) (UniProt P08069); conditions: at 1 µM
[6] = biological target: Insulin receptor (Homo sapiens) (UniProt P06213); conditions: at 0.1 µM
[7] = biological target: Insulin receptor (Homo sapiens) (UniProt P06213); conditions: at 1 µM
[8] = biological target: Insulin receptor-related protein (Homo sapiens) (UniProt P14616); conditions: at 0.1 µM
[9] = biological target: Insulin receptor-related protein (Homo sapiens) (UniProt P14616); conditions: at 1 µM
[10] = biological target: T1, Tyrosine-protein kinase ITK/TSK (Homo sapiens) (UniProt Q08881); conditions: at 0.1 µM;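 also: mean percent inhibition of ITK from the GSK PKIS screen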
T1 sequence (whole entry): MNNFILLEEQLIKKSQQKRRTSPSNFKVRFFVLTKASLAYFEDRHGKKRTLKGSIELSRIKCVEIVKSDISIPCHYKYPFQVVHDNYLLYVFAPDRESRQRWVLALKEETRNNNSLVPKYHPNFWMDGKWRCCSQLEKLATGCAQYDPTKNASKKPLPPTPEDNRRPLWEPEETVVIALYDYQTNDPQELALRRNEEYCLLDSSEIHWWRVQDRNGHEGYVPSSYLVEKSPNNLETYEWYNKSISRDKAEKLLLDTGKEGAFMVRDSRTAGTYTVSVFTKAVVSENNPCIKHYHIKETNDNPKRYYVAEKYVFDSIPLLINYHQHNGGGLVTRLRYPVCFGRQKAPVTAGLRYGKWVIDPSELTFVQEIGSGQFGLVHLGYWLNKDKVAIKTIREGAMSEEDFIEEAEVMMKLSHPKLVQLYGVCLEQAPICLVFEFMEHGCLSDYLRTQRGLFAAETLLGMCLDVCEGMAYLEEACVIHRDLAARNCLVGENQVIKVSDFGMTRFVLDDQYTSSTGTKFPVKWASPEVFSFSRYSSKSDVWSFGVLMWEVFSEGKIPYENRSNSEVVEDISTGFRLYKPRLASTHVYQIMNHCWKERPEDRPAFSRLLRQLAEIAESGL

Insulin-like growth factor 1 receptor (Homo sapiens), sequence (P08069 31-736 limits assumed): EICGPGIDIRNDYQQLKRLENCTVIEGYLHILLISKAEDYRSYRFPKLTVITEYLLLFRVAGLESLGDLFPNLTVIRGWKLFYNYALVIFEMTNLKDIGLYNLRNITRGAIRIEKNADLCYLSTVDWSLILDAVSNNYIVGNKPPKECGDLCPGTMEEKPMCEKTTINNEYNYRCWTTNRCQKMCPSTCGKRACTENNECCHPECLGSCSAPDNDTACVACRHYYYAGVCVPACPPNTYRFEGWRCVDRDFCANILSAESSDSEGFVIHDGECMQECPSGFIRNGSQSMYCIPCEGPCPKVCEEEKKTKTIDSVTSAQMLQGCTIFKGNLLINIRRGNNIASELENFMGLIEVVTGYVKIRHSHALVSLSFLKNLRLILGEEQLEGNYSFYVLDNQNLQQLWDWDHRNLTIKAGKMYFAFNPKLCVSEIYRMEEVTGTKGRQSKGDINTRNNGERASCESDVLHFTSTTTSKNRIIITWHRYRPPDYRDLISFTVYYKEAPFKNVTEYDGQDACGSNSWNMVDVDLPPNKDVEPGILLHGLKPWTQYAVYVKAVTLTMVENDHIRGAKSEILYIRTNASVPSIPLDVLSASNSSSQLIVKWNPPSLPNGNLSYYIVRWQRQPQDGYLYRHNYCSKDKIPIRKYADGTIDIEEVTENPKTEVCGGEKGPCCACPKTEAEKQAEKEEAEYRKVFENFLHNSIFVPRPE
Insulin-like growth factor 1 receptor (Homo sapiens), sequence (P08069 741-1367 limits assumed): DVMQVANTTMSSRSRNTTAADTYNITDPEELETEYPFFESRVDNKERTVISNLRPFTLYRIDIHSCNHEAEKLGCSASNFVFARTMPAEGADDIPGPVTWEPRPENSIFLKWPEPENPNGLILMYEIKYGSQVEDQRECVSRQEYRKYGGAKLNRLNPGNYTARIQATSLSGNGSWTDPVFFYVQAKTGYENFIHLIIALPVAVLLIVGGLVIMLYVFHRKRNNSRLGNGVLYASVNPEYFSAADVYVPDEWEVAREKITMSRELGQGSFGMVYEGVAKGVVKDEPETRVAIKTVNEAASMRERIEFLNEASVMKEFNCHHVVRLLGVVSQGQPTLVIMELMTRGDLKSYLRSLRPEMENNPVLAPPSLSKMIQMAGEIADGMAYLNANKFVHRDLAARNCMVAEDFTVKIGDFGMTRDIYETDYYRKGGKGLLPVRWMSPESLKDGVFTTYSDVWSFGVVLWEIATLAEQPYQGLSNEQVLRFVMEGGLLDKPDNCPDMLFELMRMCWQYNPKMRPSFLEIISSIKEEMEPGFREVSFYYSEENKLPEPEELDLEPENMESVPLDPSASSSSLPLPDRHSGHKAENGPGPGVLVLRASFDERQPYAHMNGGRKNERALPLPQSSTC
Tyrosine-protein kinase HCK (Homo sapiens), sequence (P08631 2-526 limits assumed): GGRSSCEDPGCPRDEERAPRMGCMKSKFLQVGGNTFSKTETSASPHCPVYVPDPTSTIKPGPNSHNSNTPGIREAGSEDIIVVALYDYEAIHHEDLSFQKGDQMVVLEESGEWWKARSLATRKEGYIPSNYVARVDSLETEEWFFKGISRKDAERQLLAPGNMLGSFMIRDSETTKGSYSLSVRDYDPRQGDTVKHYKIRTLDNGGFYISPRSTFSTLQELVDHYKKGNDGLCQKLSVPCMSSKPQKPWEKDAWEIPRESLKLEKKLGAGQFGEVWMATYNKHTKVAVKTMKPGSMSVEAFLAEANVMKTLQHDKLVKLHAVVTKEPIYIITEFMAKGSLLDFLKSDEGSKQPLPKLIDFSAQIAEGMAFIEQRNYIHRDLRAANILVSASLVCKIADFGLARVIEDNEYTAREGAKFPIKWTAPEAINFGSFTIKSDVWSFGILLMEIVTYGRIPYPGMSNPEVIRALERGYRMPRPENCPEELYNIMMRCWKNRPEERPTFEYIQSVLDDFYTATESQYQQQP
Insulin receptor-related protein (Homo sapiens), sequence (P14616 27-742 limits assumed): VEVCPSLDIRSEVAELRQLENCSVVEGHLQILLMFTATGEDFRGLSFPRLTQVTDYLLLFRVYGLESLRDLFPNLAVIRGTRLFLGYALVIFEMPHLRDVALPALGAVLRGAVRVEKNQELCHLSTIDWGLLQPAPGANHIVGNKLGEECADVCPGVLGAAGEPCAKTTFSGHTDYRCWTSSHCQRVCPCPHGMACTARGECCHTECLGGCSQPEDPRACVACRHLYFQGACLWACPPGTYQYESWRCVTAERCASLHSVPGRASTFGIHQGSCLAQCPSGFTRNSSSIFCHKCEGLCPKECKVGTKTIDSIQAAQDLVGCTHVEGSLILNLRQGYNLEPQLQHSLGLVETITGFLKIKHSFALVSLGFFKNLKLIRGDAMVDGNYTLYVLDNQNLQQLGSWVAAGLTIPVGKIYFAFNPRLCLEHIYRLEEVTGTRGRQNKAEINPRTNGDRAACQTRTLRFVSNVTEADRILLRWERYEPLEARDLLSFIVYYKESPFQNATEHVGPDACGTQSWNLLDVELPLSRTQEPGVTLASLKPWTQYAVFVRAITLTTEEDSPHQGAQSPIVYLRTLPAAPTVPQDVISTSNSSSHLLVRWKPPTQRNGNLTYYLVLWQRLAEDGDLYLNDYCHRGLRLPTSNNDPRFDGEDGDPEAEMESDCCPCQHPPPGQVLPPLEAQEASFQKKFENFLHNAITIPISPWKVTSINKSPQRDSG
Insulin receptor-related protein (Homo sapiens), sequence (P14616 747-1297 limits assumed): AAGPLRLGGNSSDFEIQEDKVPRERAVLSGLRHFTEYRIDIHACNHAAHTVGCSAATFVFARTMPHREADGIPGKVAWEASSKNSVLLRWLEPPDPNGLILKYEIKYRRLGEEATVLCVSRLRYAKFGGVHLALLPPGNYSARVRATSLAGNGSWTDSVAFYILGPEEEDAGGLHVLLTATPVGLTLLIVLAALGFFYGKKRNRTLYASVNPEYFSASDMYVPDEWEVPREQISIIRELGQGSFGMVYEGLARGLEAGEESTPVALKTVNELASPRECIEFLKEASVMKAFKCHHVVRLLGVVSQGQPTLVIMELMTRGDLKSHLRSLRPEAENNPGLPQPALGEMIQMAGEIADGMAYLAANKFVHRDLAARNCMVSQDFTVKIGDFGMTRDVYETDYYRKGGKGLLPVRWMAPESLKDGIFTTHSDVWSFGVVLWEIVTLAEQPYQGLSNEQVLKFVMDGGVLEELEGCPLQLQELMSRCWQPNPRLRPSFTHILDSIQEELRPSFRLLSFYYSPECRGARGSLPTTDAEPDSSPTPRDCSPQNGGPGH
Insulin receptor (Homo sapiens), sequence (P06213 28-758 limits assumed): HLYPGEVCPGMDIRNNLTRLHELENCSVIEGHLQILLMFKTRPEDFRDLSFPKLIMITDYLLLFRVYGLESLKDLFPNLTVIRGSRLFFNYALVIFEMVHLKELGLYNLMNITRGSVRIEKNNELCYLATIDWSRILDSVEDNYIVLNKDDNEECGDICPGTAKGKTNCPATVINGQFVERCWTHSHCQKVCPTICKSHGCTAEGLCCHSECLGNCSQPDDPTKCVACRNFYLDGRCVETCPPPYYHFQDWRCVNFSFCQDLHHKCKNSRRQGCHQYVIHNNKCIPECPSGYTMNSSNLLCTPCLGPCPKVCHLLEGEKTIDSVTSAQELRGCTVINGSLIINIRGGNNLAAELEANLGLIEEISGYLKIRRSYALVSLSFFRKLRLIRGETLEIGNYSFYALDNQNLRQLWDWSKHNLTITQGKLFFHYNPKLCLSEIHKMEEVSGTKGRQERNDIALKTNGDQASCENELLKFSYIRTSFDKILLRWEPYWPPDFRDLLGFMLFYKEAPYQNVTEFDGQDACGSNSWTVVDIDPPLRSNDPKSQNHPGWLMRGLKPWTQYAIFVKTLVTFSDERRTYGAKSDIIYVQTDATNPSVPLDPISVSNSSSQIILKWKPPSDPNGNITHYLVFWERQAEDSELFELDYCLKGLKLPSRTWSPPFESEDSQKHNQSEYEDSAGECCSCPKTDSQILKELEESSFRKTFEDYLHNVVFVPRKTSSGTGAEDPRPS
Insulin receptor (Homo sapiens), sequence (P06213 763-1382 limits assumed): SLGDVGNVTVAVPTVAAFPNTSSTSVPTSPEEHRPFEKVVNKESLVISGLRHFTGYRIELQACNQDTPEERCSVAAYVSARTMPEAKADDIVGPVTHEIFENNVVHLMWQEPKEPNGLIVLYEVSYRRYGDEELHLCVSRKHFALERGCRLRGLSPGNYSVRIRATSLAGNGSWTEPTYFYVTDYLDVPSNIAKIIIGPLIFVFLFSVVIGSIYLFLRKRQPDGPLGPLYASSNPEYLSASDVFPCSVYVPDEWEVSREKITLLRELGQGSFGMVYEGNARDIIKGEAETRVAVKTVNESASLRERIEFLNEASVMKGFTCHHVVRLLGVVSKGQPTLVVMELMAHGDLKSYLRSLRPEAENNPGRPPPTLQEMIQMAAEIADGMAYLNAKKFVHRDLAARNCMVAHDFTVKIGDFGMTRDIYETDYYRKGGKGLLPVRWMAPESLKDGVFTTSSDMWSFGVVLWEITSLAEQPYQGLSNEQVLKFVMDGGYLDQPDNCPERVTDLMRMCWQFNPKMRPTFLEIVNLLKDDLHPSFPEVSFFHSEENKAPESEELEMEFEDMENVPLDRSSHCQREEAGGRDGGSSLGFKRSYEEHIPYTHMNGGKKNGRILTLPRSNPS
Tyrosine-protein kinase Fyn (Homo sapiens), sequence (P06241 2-537 limits assumed): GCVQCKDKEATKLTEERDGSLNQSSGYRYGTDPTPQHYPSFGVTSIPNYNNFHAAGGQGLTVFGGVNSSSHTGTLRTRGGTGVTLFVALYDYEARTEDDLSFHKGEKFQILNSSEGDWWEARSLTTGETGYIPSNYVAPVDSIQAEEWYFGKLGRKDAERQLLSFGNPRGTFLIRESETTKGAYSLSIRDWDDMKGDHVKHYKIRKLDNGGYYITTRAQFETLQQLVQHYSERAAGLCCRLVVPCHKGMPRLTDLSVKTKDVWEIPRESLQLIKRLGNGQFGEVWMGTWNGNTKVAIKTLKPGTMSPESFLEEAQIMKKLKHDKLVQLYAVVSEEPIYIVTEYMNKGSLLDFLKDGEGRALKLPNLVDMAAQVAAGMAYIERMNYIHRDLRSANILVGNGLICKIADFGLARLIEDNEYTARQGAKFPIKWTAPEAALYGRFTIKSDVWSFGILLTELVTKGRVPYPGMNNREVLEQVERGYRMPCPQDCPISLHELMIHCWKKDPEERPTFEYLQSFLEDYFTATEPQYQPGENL

Compound | inhibition [1] | inhibition [2] | inhibition [3] | inhibition [4] | inhibition [5] | inhibition [6] | inhibition [7] | inhibition [8] | inhibition [9] | inhibition [10]
Cc1ccc(O)cc1Nc1ccnc2cc(-c3ccccn3)ccc12 | 88.5% | 70.9% | 87.9% | 5.77% | 4.82% | 5.4% | 5.51% | 5.36% | 3.66% | 1.62%
COc1cc(Nc2nccc(Nc3ccc4c(C)n[nH]c4c3)n2)cc(OC)c1OC | 85.4% | 31.2% | 67.7% | 28% | 76.8% | 13.1% | 64.7% | 1.88% | 3.74% | 2.37%
COC(=O)c1sc(-n2cnc3cc(OC)c(OC)cc32)cc1OCc1ccccc1C(F)(F)F | 56.3% | 9.79% | 28.1% | 0.42% | 0.25% | 5.09% | 5.96% | 1.78% | -0.14% | 1.1%
COc1ccc(-c2oc3ncnc(N)c3c2-c2ccc(NC(=O)Nc3cc(C(F)(F)F)ccc3F)cc2)cc1 | 52.1% | 31% | 86.1% | 4.58% | 7.94% | 4.98% | 27.2% | 1.97% | 6.8% | 5.01%
Nc1nc(-c2ccc(F)cc2)c(-c2ccc3ncccc3n2)s1 | 12.4% | 5.89% | 17.5% | 4.9% | 24.4% | 6.61% | 43.3% | 2.47% | 1.87% | 2.58%
CC(=O)Nc1cccc(C#Cc2cncnc2Nc2ccc(OCc3cccc(F)c3)c(Cl)c2)c1 | 5.51% | 5.81% | 9.29% | 1.84% | 2.53% | 3.44% | 1.06% | 2.25% | 1.77% | 1.8%
COc1ccc(-c2cc(-c3c[nH]nc3-c3ccccn3)ccn2)cc1 | 3.5% | 4.81% | 10.3% | 3.75% | 3.01% | 4.5% | 3.43% | 3.63% | 3.15% | 1.28%
COc1ccc(CNC(=O)c2ccc(-c3cc(-c4nnc(C)o4)ccc3C)cc2)cc1 | 2.79% | 5.56% | 4.62% | -2.65% | 0.47% | 0.9% | 0.55% | 0.27% | 0.52% | 2.25%
Cc1ccc2c(-c3ccnc(Nc4ccccc4)n3)c(-c3ccc(F)cc3)nn2n1 | 68.9% | 11.9% | 43.9% | 1.92% | 5.18% | 1.31% | 7.57% | 4.42% | 2.61% | 1.54%
CC(C)(CO)CNC(=O)c1ccc2c(c1)/C(=N/Nc1ccc(S(N)(=O)=O)cc1)C(=O)N2 | 53.7% | 0.91% | 21.2% | -4.8% | -2.3% | -1.59% | -0.37% | -2% | -2.31% | -1.6%
CN1CCC(n2cnc(-c3ccc(F)cc3)c2-c2ccnc(Nc3ccccc3)n2)CC1 | 8.11% | 4.85% | 11.1% | 1.01% | 1.68% | 1.5% | 0.39% | 0.31% | 2.49% | 0.83%
COc1cccc(-n2ncc3c(N/N=C/c4ccc(F)cc4)ncnc32)c1 | 31.1% | 6.41% | 17.5% | 2.52% | 3.62% | -0.02% | 2.69% | 2.92% | 2.32% | 1.34%
CCc1nn2ncccc2c1-c1ccnc(NC2CC2)n1 | 5.07% | 5.27% | 5.74% | 1.94% | 2% | 2.33% | 4.74% | 2.32% | 1.77% | 1.28%
CS(=O)(=O)CCNCc1coc(-c2ccc3ncnc(Nc4ccc(OCc5ccccc5)cc4)c3c2)c1 | 12.2% | 4.78% | 9.64% | 0.62% | 2.16% | 3.09% | 2.56% | -0.04% | 3.03% | 0.65%
c1ccc(-c2nc3n(c2-c2ccc4c(c2)OCO4)CCC3)nc1 | 2.79% | 2.86% | 0.81% | 9.41% | 8.89% | 4.57% | 3.26% | 0.08% | 1.11% | 0.42%
Nc1ncc(-c2cccc(S(N)(=O)=O)c2)c2scc(-c3ccc(F)c(Cl)c3)c12 | 32.6% | 28.2% | 76.1% | 0.87% | 1.23% | -0.93% | 1.76% | 2.94% | 4.45% | 0.53%
NC(=O)c1sc(-n2cnc3ccc(C(F)(F)F)cc32)cc1OCc1ccccc1Br | 4.41% | 5.59% | 5.95% | 3.3% | 1.19% | 4.46% | 5.5% | 1.61% | 0.64% | 1.03%
O=C(Nc1n[nH]c2cc(-c3ccc(F)cc3)ccc12)C1CC1 | 3.69% | 5.36% | 8.36% | 4.19% | 0.88% | 3.21% | 5.18% | 1.75% | 1.45% | 1.07%
COc1ccc2c(-c3ccnc(Nc4cccc(OC(F)(F)F)c4)n3)cnn2n1 | 7.69% | 5.89% | 11.3% | 3.31% | 5.36% | 4.34% | 8.18% | 4.74% | 3.42% | 1.46%
NS(=O)(=O)c1ccc(Nc2ncc(-c3ccccc3)o2)cc1 | 5.41% | 4.43% | 10.7% | 3.39% | 3.81% | 2.2% | 4.14% | 3.04% | 1.16% | 1.19%
COc1ccc(-c2cc3c(N)ncnc3o2)cc1 | 3.42% | -0.32% | 7.05% | -3.63% | -0.91% | -0.41% | 2.44% | -2.87% | -2.2% | -0.48%
CNC(=O)c1cc(-c2ccc(F)cc2)cc(-c2ccc(S(=O)(=O)N3CCCC3)cc2)c1N | 5.48% | 2.71% | 3.16% | 0.57% | 1.32% | 4.78% | 5.39% | -0.17% | 1.33% | 1.41%
Cc1cccc(Nc2ncc(-c3ccccc3)o2)c1 | 8.62% | 4.6% | 10.2% | 4.44% | 1.6% | 3.27% | 2.89% | 2.57% | 1.2% | 2.38%
CCNC(=O)O[C@H]1CN[C@H](C#Cc2cc3ncnc(Nc4ccc(OCc5cccc(F)c5)c(Cl)c4)c3s2)C1 | 1.8% | 5.66% | 5.6% | 3.27% | 2.91% | 0.78% | 6.61% | 0.8% | 1.47% | 1.32%
COC(=O)Nc1nc2ccc(Oc3ccc(NC(=O)Nc4cccc(Cl)c4)cc3)cc2[nH]1 | 2.41% | 3.38% | 2.91% | 3.52% | 2.1% | -1.15% | 0.68% | -1.26% | -0.57% | 0.74%
c1ccc(COc2ccc(Nc3ncnc4ccc(-c5ccco5)cc34)cc2)cc1 | 3.93% | 1.03% | 1.93% | -0.83% | -0.77% | 0.94% | 0.94% | 0.38% | 0.28% | -0.91%
NS(=O)(=O)c1ccc(N/N=C2\C(=O)Nc3ccc4ncccc4c32)cc1 | 30.1% | 13.6% | 73.5% | 1.63% | 13.7% | 5.75% | 27.8% | -0.5% | 1.85% | 2.75%
c1cc(-c2cnn3nc(N4CCOCC4)ccc23)nc(NC2CC2)n1 | 4.87% | 7.14% | 11.7% | 4.81% | 5% | 4.73% | 8.56% | 2.65% | 1.15% | 1.06%
Cc1cccc2c1NC(=O)/C2=N\Nc1ccc(S(N)(=O)=O)cc1 | 1.92% | 4.11% | 6.57% | 1.39% | 2.37% | 2.44% | 2.27% | 6.42% | 0.05% | 1.75%
